Screening results deposited in PubChem by National Center for Advancing Translational Sciences (NCATS).
Most compounds without a hit are left out; they make up all but 7.5% or so of the library.
ELG1 genotox: induces genotoxicity in HEK293T cells with luciferase-tagged ELG1; HEK293T ELG1-luciferase reporter, luminescence, 16 h; AID 504466; Potency, µM (highest dose often 46 µM), usual class: activators; hit rate 1.3% among 330,000; further: nearly all actives have a fitted effect of over 60% in size
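Genotoxicity was scored as increased ELG1-luciferase reporter signal, measured by ONE-Glo luminescence (30 min, room temperature). Compound or vehicle exposure of the HEK293T reporter cells lasted 16 hr at 37°C.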
FLuc modulator: counter-screen for miR-21 project: firefly luciferase inhibitors or activators | P08659 | purified FLuc, Km substrates, luminescence inhibition | Potency, µM (titrated, usually from 57.5 µM), most hits filed as inhibitors | hit rate 6.9% among 360,000 | AID 588342; further: nearly all actives have a fitted effect of over 55% in size
Target sequence (P08659 whole entry, looked up): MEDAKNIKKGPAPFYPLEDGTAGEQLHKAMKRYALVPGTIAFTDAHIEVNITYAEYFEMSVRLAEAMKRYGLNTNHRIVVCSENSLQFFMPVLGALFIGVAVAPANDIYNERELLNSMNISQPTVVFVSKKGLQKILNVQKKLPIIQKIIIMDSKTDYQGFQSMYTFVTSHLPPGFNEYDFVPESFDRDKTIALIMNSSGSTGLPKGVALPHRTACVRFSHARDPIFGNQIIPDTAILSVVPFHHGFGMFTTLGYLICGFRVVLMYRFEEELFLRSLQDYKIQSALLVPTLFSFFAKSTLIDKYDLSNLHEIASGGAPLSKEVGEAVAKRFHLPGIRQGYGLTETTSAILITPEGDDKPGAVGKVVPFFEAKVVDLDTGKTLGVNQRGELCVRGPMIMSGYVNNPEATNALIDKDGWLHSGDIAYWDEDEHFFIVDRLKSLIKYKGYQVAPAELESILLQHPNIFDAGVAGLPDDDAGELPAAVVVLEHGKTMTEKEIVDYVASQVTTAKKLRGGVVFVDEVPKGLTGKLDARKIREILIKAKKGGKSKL
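Purified P. pyralis luciferase, 10 nM final, with Km-level 10 uM D-luciferin and 10 uM ATP in 50 mM Tris acetate pH 7.5, 10 mM Mg acetate, 0.01% Tween-20, 0.05% BSA; 6-point qHTS titration about 60 µM downward; luminescence read.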
SMN2 splice up: increases expression of the SMN2 splice variant; AID 1458; HEK293 SMN2-luciferase splicing reporter, luminescence, 30-36 h; Potency, µM (titrated, usually from 46.1 µM), most hits filed as activators; hit rate 2.8% among 210,000; further: nearly all actives have a fitted effect of over 55% in size
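qHTS luciferase splicing reporter: luminescence rises when SMN2 exon 7 is included in transfected HEK293 cells. Compound exposure lasted 30-36 h at 37C, with 4.5 mM final sodium butyrate as control, followed by a ONE-Glo read.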
KinaseGlo FLuc: blocks Kinase-Glo luciferase, a counter-screen artifact | Q27757 | Potency, µM (highest dose often 38.3 µM), actives largely listed as inhibitors | AID 1379 | hit rate 0.28% among 200,000 | Kinase-Glo luciferase, ATP luminescence, 8 min; further: nearly all actives have a fitted effect of over 60% in size
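Inhibition of Kinase-Glo luciferase light generation was assessed at 10 uM ATP in pH 7.2 imidazole buffer, with luminescence measured after eight minutes at ambient temperature.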
NPC1 prom act: activators of NPC1 promoter; Potency, µM (series often up to 9.22 µM), usual class: activators; hit rate 2.4% among 320,000; Huh7 NPC1 promoter luciferase reporter, 24 h; further: nearly all actives have a fitted effect of over 60% in size
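Luciferase expression driven by the NPC1 promoter was measured in stably transfected Huh7 cells after a 24 h compound incubation, using a luciferase reagent and a luminescence read.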
Rab9 promoter act: Rab9 promoter activation; Huh7 Rab9 promoter-luciferase reporter, luminescence, 24 h; Potency, µM (top dose mostly 9.22 µM), hits mostly activators; hit rate 2.8% among 320,000; AID 485297; further: nearly all actives have a fitted effect of over 60% in size
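Luminescence from Amplite-detected luciferase (10 minutes, ambient) reports Rab9 promoter activation. Before that, stable Rab9-luciferase Huh7 cells (1500/well, reduced-serum OP-MEM I plus 10% FBS) were exposed to compound for 24 hours at 37C.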
Hits are given with their value; [ ] = remark or other dose. The call rests on the fitted dose curve; in most records, active means well fitted curve in the direction sought with a large enough effect; inconclusive means small, poorly fitted or top-dose-only effect, or another doubt; inactive means no such curve, though single readings can be large; an effect the other way counts as inactive or inconclusive.

c1ccc(-c2nc(-c3ccc(-c4ccon4)s3)no2)cc1 was read as ELG1 genotox inconclusive, FLuc modulator 1.2µM, NPC1 prom act 1.12µM and Rab9 promoter act 1.41µM.
CCOP(=O)(OCC)C(C)(C)NC(=O)Nc1ccc(Cl)c(Cl)c1 was read as ELG1 genotox inactive, FLuc modulator inactive, NPC1 prom act inactive and Rab9 promoter act inactive.
For COc1ccc(CCNC(=O)CCC(=O)NC2CCCC(C)C2C)cc1OC (stereo unspecified) the results were ELG1 genotox inactive, FLuc modulator inactive, NPC1 prom act inactive and Rab9 promoter act inactive.
Cc1c(-c2ccccc2)n(-c2ccc(Cl)cc2)c2nc3c(c(=O)n(C)c(=O)n3C)n12 was read as FLuc modulator inactive.
CC1(C)OC(=O)C(=Cc2ccc(-c3ccc(Cl)c(C(=O)O)c3)o2)C(=O)O1 was read as ELG1 genotox inactive, FLuc modulator 15µM, SMN2 splice up inactive, KinaseGlo FLuc inactive, NPC1 prom act inactive and Rab9 promoter act inactive.
CC1=C(C(=O)Nc2ccc(C)cc2C)C(c2cc(Br)ccc2F)n2ncc(C(=O)Nc3ccc(C)cc3)c2N1 (stereo unspecified) was read as FLuc modulator inactive.
COc1ccc2c(c1)c1c(c(=O)n(-c3ccccc3)c(=O)n1CC(=O)Nc1ccc(F)cc1)n2C was read as FLuc modulator inactive.
CCc1ccc(-n2c(C)cc(/C=N/NC(=O)OC)c2C)cc1 was read as ELG1 genotox inactive, FLuc modulator 19µM, SMN2 splice up inactive[1.84 µM], KinaseGlo FLuc inactive, NPC1 prom act inactive and Rab9 promoter act inactive.
For COc1cc(C(=O)Nc2ccc3oc(-c4ccccc4)nc3c2)cc(OC)c1OC the results were FLuc modulator inactive and SMN2 splice up inactive.
For CCCN(Cc1cccs1)C(=O)Nc1ccc(Br)c(C)c1 the results were FLuc modulator inactive.
`O=C(NCc1ccccc1Cl)C(=O)NCC(c1ccco1)S(=O)(=O)c1cccs1` (stereo unspecified) gave FLuc modulator inactive.
`O=C1CCCC1C(=O)Nc1ccc2ccccc2c1` (stereo unspecified) gave ELG1 genotox inactive, FLuc modulator 17µM, NPC1 prom act inactive and Rab9 promoter act inactive.
For O=C(Nc1ccc(C(=O)O)cc1)/C(=C/c1ccc2c(c1)OCO2)NC(=O)c1cccc(Br)c1 the results were ELG1 genotox inactive, FLuc modulator inactive, SMN2 splice up inactive, KinaseGlo FLuc inactive, NPC1 prom act inactive and Rab9 promoter act inactive.
Screening COc1ccc(CNC(=O)c2oc3ccc(S(=O)(=O)N4CCOCC4)cc3c2C)cc1 returned ELG1 genotox inactive, FLuc modulator inactive, NPC1 prom act inactive and Rab9 promoter act inactive.
COCCCNC(=O)c1cccn2c(=O)c3cc4ccccc4cc3nc12 was read as ELG1 genotox inactive, FLuc modulator 15µM, SMN2 splice up inactive, KinaseGlo FLuc inactive, NPC1 prom act inactive and Rab9 promoter act inactive.
`Cc1ccc2nc(-c3cccc(NC(=O)c4ccc(Br)o4)c3)oc2c1` gave FLuc modulator 2.7µM and SMN2 splice up inactive.
For CC1=C(C(=O)Nc2cc(Cl)ccc2C)C2(CCCCC2)OC1=O the results were FLuc modulator inactive and SMN2 splice up inactive.
Screening O=[N+]([O-])c1ccccc1-c1ccc(C(=S)N2CCCCC2)o1 returned ELG1 genotox inconclusive, FLuc modulator 8.49µM, NPC1 prom act 2µM and Rab9 promoter act 3.16µM.
Screening Cn1c(SCc2ccc(C#N)cc2Cl)nc2ccccc21 returned ELG1 genotox 21µM, FLuc modulator 6µM, SMN2 splice up 14µM, KinaseGlo FLuc inactive, NPC1 prom act 2.2µM and Rab9 promoter act 3.5µM.
`Nc1ccc2nc(NC(=O)C3CCCCC3)sc2c1` gave ELG1 genotox 20.6µM, FLuc modulator 6.75µM, SMN2 splice up 14.1µM, KinaseGlo FLuc inactive, NPC1 prom act inconclusive and Rab9 promoter act 4.47µM.
For CC(C)(C)c1ccc(OCC(=O)N/N=C/c2ccc(N3CCOCC3)cc2)cc1 the results were ELG1 genotox inactive, FLuc modulator 5.36µM, SMN2 splice up inactive, KinaseGlo FLuc inactive, NPC1 prom act inactive and Rab9 promoter act inactive.
Screening Cc1ccc(-n2cnc3cc(NCc4cccs4)ccc32)cc1 returned ELG1 genotox 9.2µM, FLuc modulator 11µM, SMN2 splice up inactive, KinaseGlo FLuc inactive, NPC1 prom act inconclusive and Rab9 promoter act inconclusive.
Screening CCOC(=O)CSc1nnc(NC(=O)c2ccco2)s1 returned ELG1 genotox inactive, FLuc modulator inactive, NPC1 prom act inactive and Rab9 promoter act inactive.
For O=C(Nc1ccc(-c2nc3cc(Cl)ccc3o2)cc1)c1cc2ccccc2o1 the results were FLuc modulator inactive and SMN2 splice up inactive.
Cc1ccc2nc(-c3ccc(Cl)c(NC(=O)c4ccc(Br)o4)c3)oc2c1 was read as FLuc modulator inconclusive and SMN2 splice up inactive.
For COCC(C)n1c(C)cc(C(=O)COC(=O)c2n[nH]c3ccccc23)c1C (stereo unspecified) the results were ELG1 genotox inconclusive, FLuc modulator 3.01µM, SMN2 splice up inactive, KinaseGlo FLuc inactive, NPC1 prom act 1µM and Rab9 promoter act 0.631µM.
For O=c1oc2ccccc2cc1-c1ccccc1 the results were ELG1 genotox inconclusive, FLuc modulator inconclusive, SMN2 splice up inactive, KinaseGlo FLuc inactive, NPC1 prom act inactive and Rab9 promoter act inconclusive.
Cc1cc(C(=O)N/N=C/c2ccncc2)c(C)o1 was read as ELG1 genotox inactive, FLuc modulator inconclusive, NPC1 prom act inactive and Rab9 promoter act inactive.
CCn1c(=O)cc(OCC(=O)NCCCN2CC(C)CC(C)C2)c2ccccc21 (stereo unspecified) was read as ELG1 genotox 16.4µM, FLuc modulator inactive, SMN2 splice up inconclusive, KinaseGlo FLuc inactive, NPC1 prom act inactive and Rab9 promoter act inactive.
Screening COc1cc(C(=O)O/N=C(\N)c2ccccn2)cc(OC)c1OC returned ELG1 genotox inconclusive, FLuc modulator inactive, NPC1 prom act inactive and Rab9 promoter act inactive.
C/C(N)=C(/C#N)C(=O)CSc1nnc(Nc2ccccc2)s1 was read as ELG1 genotox inconclusive, FLuc modulator 21.3µM, SMN2 splice up 11.2µM, KinaseGlo FLuc inactive, NPC1 prom act inconclusive and Rab9 promoter act 2µM.
Screening O=C(O/N=C/c1ccc(Cl)cc1)C1CCCCC1 returned ELG1 genotox inactive, FLuc modulator 2.7µM, NPC1 prom act inactive and Rab9 promoter act inactive.
O=S(=O)(CCc1ccccc1)c1nc2ccccc2s1 was read as SMN2 splice up inactive and KinaseGlo FLuc inactive.
